RORg inh: inhibitors of mouse ROR gamma transcriptional activity. P51450. Drosophila S2 Gal4-RORgamma UAS-luciferase reporter, 20 h. Potency, µM (doses to about 53.6 µM), without a hit: at the top dose activity change, negative = inhibition, actives largely listed as inhibitors. actives 5.4% (n = 310,000); also: nearly all actives have a fitted effect of over 60% in size
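Luciferase reporter read in Schneider cells carrying Gal4-RORγ (mouse) and UAS-Photinus luciferase; cells given compound 1 h before 700 uM copper sulfate induction, then incubated 20 h at ambient temperature.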
ALDH1A1 block: inhibitors of human aldehyde dehydrogenase 1A1 | Potency, µM (titrated, usually from 75.3 µM), without a hit: at the highest dose activity, negative = inhibition, actives largely listed as inhibitors | AID 1030 | Purified ALDH1A1, NADH fluorescence, propionaldehyde substrate | actives 7.3% (n = 220,000); active = well fitted inhibition curve with a large enough effect, not every such curve was filed as active; inconclusive = small, poorly fitted or top-dose-only effect, or another doubt; inactive = no such curve, though single readings can be large or run the other way;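 also: plate controls were no enzyme wells and a reference inhibitor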
Target sequence (P00352 whole entry, looked up): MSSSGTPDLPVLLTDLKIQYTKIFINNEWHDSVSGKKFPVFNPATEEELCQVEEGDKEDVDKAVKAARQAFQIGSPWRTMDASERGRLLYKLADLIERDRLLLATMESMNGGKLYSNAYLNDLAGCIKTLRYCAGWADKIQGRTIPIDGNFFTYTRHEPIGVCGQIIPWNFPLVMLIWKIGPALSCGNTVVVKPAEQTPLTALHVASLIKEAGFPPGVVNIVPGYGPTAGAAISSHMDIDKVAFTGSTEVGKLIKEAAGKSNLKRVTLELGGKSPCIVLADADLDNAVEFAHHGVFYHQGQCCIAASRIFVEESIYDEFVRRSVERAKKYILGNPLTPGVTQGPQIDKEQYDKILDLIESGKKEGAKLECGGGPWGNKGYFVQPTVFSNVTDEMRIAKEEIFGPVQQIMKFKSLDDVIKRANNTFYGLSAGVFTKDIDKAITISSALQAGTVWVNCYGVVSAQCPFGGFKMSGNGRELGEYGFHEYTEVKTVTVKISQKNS
PLK1 PBD block: PLK1 (human) polo-box domain binding inhibition. P53350. Plk1 PBD binding of FITC phosphopeptide, fluorescence polarization. Potency, µM, without a hit: max response, negative = inhibition, usual class: inhibitors. actives 2.8% (n = 360,000); also: series mostly up to about 57 µM; nearly all actives have a fitted effect of over 65% in size
VP16 counter: inhibits Gal4-VP16 luciferase reporter, ROR gamma counter-screen | Drosophila S2 Gal4-VP16 UAS-luciferase, luminescence, 20 h | Potency, µM (highest dose often 53.6 µM), for inactives: top-dose activity, negative = inhibition, most hits filed as inhibitors | actives 3.5% (n = 310,000) | AID 2546;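 also: Gal4-VP16 expression switched on by copper sulfate through the metallothionein promoter; nearly all actives have a fitted effect of over 50% in size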
Sfp inh: inhibitors of Bacillus subtilis Sfp phosphopantetheinyl transferase. Q9F4F7. actives 3.5% (n = 310,000). Potency, µM, without a hit: largest response in the series, negative = inhibition, most hits filed as inhibitors. Biochemical Sfp PPTase activity, qHTS. AID 1490;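 also: the enzyme is Sfp with the accession as filed and its product quenches rhodamine fluorescence; 0% = enzyme reaction without inhibitor and -100% = no enzyme wells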
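Reaction rates are the 30-min fluorescence difference (ex 525, em 598 nm) in wells containing 15 nM Sfp, 5 uM rhodamine-CoA and 12.5 uM BHQ-2-YbbR at pH 7.6 with 10 mM MgCl2.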
Numbers without * were called inactive; ? = inconclusive; nt = not tested or not shown; ! = not active in a repeat; [ ] = another dose, or the depositor's remark. The list is not random: actives were taken first. Their share in the collection is about 12%. Unless noted, calls follow the shape of the dose curve; as a rule, active = well fitted curve in the direction sought with a large enough effect; inconclusive = small, poorly fitted or top-dose-only effect, or another doubt; inactive = no such curve, though single readings can be large; an effect the other way counts as inactive or inconclusive. Unless noted, % is scaled to controls: 0 for no effect and ±100 for the full control effect; potency is read from the fitted curve at half-maximal effect.

SMILES	RORg inh	ALDH1A1 block	PLK1 PBD block	VP16 counter	Sfp inh
Cc1nc2c(=O)n(C)c(=O)nc-2n(C)n1	?	-5%	-14%	3.5µM*	-6%
CN(C)CCNC(=O)c1cccn(Cc2cccc(C(F)(F)F)c2)c1=O	3%	?	19µM*	-3%	22%
O=C(O)C[C@H]1NCc2cc3ccccc3nc21	nt	8%[13.5 µM]	nt	nt	nt
Cc1cc2c(cc(C(=O)N3CCC(C(=O)NC4CCCC4)CC3)n2Cc2c(F)cccc2Cl)o1	-18%	nt	-9%	-5%	50µM*
COc1cccc(Oc2c(C)oc3cc(OC(=O)N(C)C)ccc3c2=O)c1	15%	22µM*	-7%	0%	8%
O=C1NC(=O)N(CCc2ccc(F)cc2)C(=O)/C1=C\C=C\c1ccccc1	-3%	1.6µM*	?	-5%	-7%
CCCCCCCCCCCCC/C=C/[C@@H](O)[C@@H](N)COP(=O)([O-])OCC[N+](C)(C)C	-13%	1%	nt	-29%	?
COc1cc2c(cc1OC)-c1c(OC)c(OC)c(CO)c3c1C(C2)N(C)CC3 (stereo not drawn)	2%	?	nt	6%	-1%
Cc1nn(CCC#N)c2c1P(=S)(N1CCCC1)OC(c1ccc(F)cc1)=N2 (stereo not drawn)	-7%	7.1µM*	13µM*	-5%	10µM*
CN(C)C1C(=O)C(C(N)=O)=C(O)[C@@]2(O)C(=O)C3=C(O)c4c(O)ccc(Cl)c4[C@](C)(O)C3CC12 (stereo partly drawn)	5%	21%	nt	-3%	-60%
CC1N(P(=O)(c2ccccc2)c2ccccc2)CC(O)(c2ccccc2)CC12CC2 (stereo not drawn)	-26%	-3%	nt	-10%	-4%
O=C1NC(=S)N(c2ccc(F)cc2)C(=O)/C1=C\c1ccoc1	-13%	?	2.7µM*	-2%	20µM*
O=C(O)c1ccccc1S	9%	-9%	nt	3%	?
CCOc1cc(/C=C2\C(=O)NC(=O)N(CCc3ccc(F)cc3)C2=O)ccc1O	21%	nt	1.7µM*	4%	71µM*
C[C@H]1O[C@@H](O[C@H]2[C@@H](O)C[C@H](O[C@H]3[C@@H](O)C[C@H](O[C@H]4CC[C@]5(C)C6CC[C@]7(C)[C@@H](C8=CC(=O)OC8)CC[C@]7(O)C6CC[C@@H]5C4)O[C@@H]3C)O[C@@H]2C)C[C@H](O)[C@@H]1O (stereo partly drawn)	2.5µM*	3%	nt	-12%	-2%
O=C(CN1CCCCC1)c1ccc(F)cc1	-8%	nt	-15%	-4%	16%
Nc1ccc([As](=O)(O)O)cc1	-6%	5%	-11%	-17%	-2%
Cc1c([C@@H](C)C2NC[C@H](C)C[C@@H]2O)ccc2c1C[C@@H]1[C@H]2CC=C2C[C@@H](O)CC[C@@]21C (stereo partly drawn)	nt	-2%[13.5 µM]	nt	nt	nt
COc1cc2c(cc1OC)C1C(=O)c3c(cc4c(c3O)C=CC(C)(C)O4)OC1CO2 (stereo not drawn)	2.8µM*	2%	nt	1µM*	?
c1cnc(N2CC3(CCNCC3)C2)nc1	28%	?	nt	-10%	-3%
Cc1ccccc1N1C(=O)NC(=O)/C(=C\c2cnn(-c3ccccc3)c2)C1=O	-8%	18µM*	4.7µM*	?	25µM*
O=C(C[C@H](c1ccccc1)c1c(O)c2ccccc2oc1=O)c1ccccc1	nt	2%[13.5 µM]	nt	nt	nt
CC12CCC3C(=CCc4cc(O)ccc43)C1CCC2=O (stereo not drawn)	-3%	?	nt	4%	-8%
Cc1cc(NC(=O)CCl)no1	2.5µM*	13µM*	-12%	?	9%
C/C(=N\NC(=O)c1ccccc1)c1c(O)n(C2CCCCC2)c(=O)[nH]c1=O	10µM*	nt	-1%	20µM*	11%
SMILES	RORg inh	ALDH1A1 block	PLK1 PBD block	VP16 counter	Sfp inh
CC1=[N+]([O-])C2(N)CCc3nonc3C2(O)C1 (stereo not drawn)	-3%	7.1µM*	-7%	-10%	8%
CC1(C)[C@@H]2CC[C@]1(C)CN(CCC[N+](C)(C)C)C2	nt	9%[13.5 µM]	nt	nt	nt
O=C(CNC(=O)c1ccccc1)NCC(=O)OCC(=O)c1ccc([N+](=O)[O-])cc1	-1%	0.89µM*	0%	-24%	28µM*
O=C(O)Cn1cc(C=C2C(=O)NC(=O)NC2=O)c2ccccc21	-14%	nt	?	6%	4%
Cc1ccc2c(c1)=C/C(=C\c1c(O)[nH]c(=S)[nH]c1=O)C(=O)N=2	16%	3.5µM*	nt	-11%	7.1µM*
COc1cc(N2CCOCC2)ccc1/C=C1\C(=O)NC(=O)N(Cc2ccc3c(c2)OCO3)C1=O	28%	?	?	-8%	?
ClC(Cl)(Cl)C(Cl)(Cl)Cl	2%	9%	nt	2%	nt
O=C(NCCN1CCC2(CC1)C(=O)NCN2c1cccc(F)c1)c1ccc2ccccc2c1	nt	nt	4%	nt	nt
O=C1CC=C2C3CC4N(CCC45c4ccccc4N1C25)CC3=CCO (stereo not drawn)	nt	nt	2%	nt	nt
CS(=O)(=O)O[C@H]1CN2CCC1CC2	nt	-1%[13.5 µM]	nt	nt	nt
CCOC(=O)c1c(C)n(Cc2ccco2)c2ccc(OC)cc12	3%	-8%	-2%	4%	-16%
COc1cc(C(=O)O)cc(OC)c1OC	nt	nt	-1%	nt	nt
Cc1cc(C=C2C(=O)N(C)C(=S)N(C)C2=O)c(C)n1C1CCCCC1	5%	?	?	5%	?
Cc1oc2ccc(OC(=O)N(C)C)cc2c1C(=O)OC(C)C	-38%	-4%	-10%	-8%[0.365 µM]	5%
CCSc1nnc([C@@H](N)Cc2ccccc2)o1	?	15µM*	0%	-11%	-9%
CC1(C)N=C(N)N=C(N)N1c1cccc(C(=O)Nc2ccc(S(=O)(=O)F)cc2)c1	nt	-1%[13.5 µM]	nt	nt	nt
COC(=O)C1=C(C)N(Cc2ccco2)C(=O)/C1=C\c1ccc(N(C)C)cc1	-12%	?	9%	-10%	-18%
Cc1cc(C=C2C(=O)NC(=S)NC2=O)c(C)n1C1CCCC1	?	7.1µM*	?	-2%	40µM*
O=C(CCCN1CCC2(CC1)C(=O)N(Cc1cccc(F)c1)CN2c1ccccc1)c1ccc(F)cc1	-33%	-4%	nt	?	71µM*
COc1ccc(C(=O)CN2CCOCC2)cc1F	-21%	14µM*	-10%	5%	9%
COc1cccc(-n2nc(C(=O)N3CCC4(CC3)OCCO4)c3ccccc3c2=O)c1	-9%	?	-10%	0%	6%
